{"source": "PubChem BioAssay (NCATS)", "note": "Results filed as inconclusive are left out. Values without a mark were called inactive. Active and inactive are the calls of the source. The call rests on the fitted dose curve; in most records, active means well fitted inhibition curve with a large enough effect; inconclusive means small, poorly fitted or top-dose-only effect; inactive means flat fitted curve, though single readings scatter. On the % scale 0 is the no-effect control and ±100 the full control effect; potency means the concentration at half of the fitted maximal effect.", "data": [{"assay": "P-glycoprotein substrates identified in KB-8-5-11 adenocarcinoma cell line, qHTS therapeutic library screen (AID 1346987); further: nearly all actives have a fitted effect of over 65% in size", "conditions": "KB-8-5-11 (P-gp overexpressing) viability, CellTiter-Glo, 72 h; series mostly up to 44.5 µM; activity change, negative = cytotoxicity: at the top concentration", "outline": "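P-gp-mediated resistance screen: KB-8-5-11 cells treated 72 h with compounds in dose-response. CellTiter-Glo viability.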", "values": [{"smiles": "CC(=O)OC1C(O)CC2(C)C(CCC(C)C23Cc2c(O)cc(CO)c(C=O)c2O3)C1(C)C", "note": "(centres undefined)", "activity change, negative = cytotoxicity": "1.78% [at 17.3 µM]"}, {"smiles": "COc1cc2ncnc(Nc3ccc(O)cc3)c2cc1OC", "outcome": "inactive"}, {"smiles": "OCC(CO[C@@H]1O[C@H](CO)[C@@H](O)[C@H](O)[C@H]1O)c1ccc2c(c1)OCO2", "note": "(some centres undefined)", "activity change, negative = cytotoxicity": "3.2%"}, {"smiles": "COC1CC(OC2CCC3(C)C(=CCC4C3C(OC(C)=O)C(OC(=O)/C=C/c3ccccc3)C3(C)C(C(C)O)CCC43O)C2)OC(C)C1OC1CC(OC)C(OC2OC(C)C(OC3OC(CO)C(O)C(O)C3O)C(OC)C2O)C(C)O1", "note": "(centres undefined)", "outcome": "inactive [at 9.29 µM]"}, {"smiles": "CCCN1CCN(c2ccc(C(=O)NC3(C(=O)NCC#N)CCCCC3)cc2)CC1", "activity change, negative = cytotoxicity": "-8.46%"}, {"smiles": "COc1ccc([C@@]2(O)c3c(ccc(CC=C(C)C)c3O)NC(=O)[C@@H]2OC)cc1", "activity change, negative = cytotoxicity": "-21.5%"}, {"smiles": "CC1=C(C(=O)O)/C(=C/CO[C@@H]2O[C@H](COC(=O)/C=C/c3ccc(O)cc3)[C@@H](O)[C@H](O)[C@H]2O)C(O)C1", "note": "(some centres undefined)", "outcome": "inactive [at 17.3 µM]"}, {"smiles": "CC(=O)O[C@H]1C[C@@](O)(C(C)C)C2[C@@H](OC(=O)c3ccc(O)cc3)C[C@@]3(C)O[C@H]3C[C@]21C", "note": "(some centres undefined)", "activity change, negative = cytotoxicity": "-6.91% [at 17.3 µM]"}, {"smiles": "Cc1cnc(NC(=O)Nc2cc(Br)c(C)cc2OCC2CNCCO2)cn1", "note": "(centres undefined)", "Potency": "8.2 µM (active)"}, {"smiles": "COc1c2c(cc3c1-c1c(cc4c(c1OC)OCO4)CC(C)C(C)C3)OCO2", "note": "(centres undefined)", "activity change, negative = cytotoxicity": "-4.87%"}, {"smiles": "CN(C)CC1CCOC1(c1ccccc1)c1ccccc1", "note": "(centres undefined)", "activity change, negative = cytotoxicity": "-11.1% [at 17.3 µM]"}, {"smiles": "CCNCc1nc2c(N)nc3ccccc3c2n1CC(C)(C)O", "activity change, negative = cytotoxicity": "7.86%"}, {"smiles": "O=S(=O)(c1ccc(S(=O)(=O)n2cnc3ccccc32)cc1)N1CCCCCC1", "activity change, negative = cytotoxicity": "-18.6% [at 17.3 µM]"}, {"smiles": "CC1OC(OCC2OC(OC3CCC4(C)C(CCC5(C)C4CC=C4C6CC(C)(C)CCC6(C(=O)OC6OC(CO)C(O)C(O)C6O)CCC45C)C3(C)CO)C(O)C(O)C2O)C(O)C(O)C1O", "note": "(centres undefined)", "outcome": "inactive [at 9.29 µM]"}, {"smiles": "C=C1CCC2C(C)(C(=O)O)CCCC2(C)C1CCC(C)CC(=O)O", "note": "(centres undefined)", "activity change, negative = cytotoxicity": "-3.83%"}, {"smiles": "C=C1C(=O)O[C@H](CCC)[C@H]1C(=O)O", "outcome": "inactive"}, {"smiles": "C=C1CCC2C(C)(C(=O)OC)CCCC2(C)C1CCC(C)CC(=O)O", "note": "(centres undefined)", "outcome": "inactive"}, {"smiles": "COC(=O)C12C(=O)C(C)=C(O)C1(C)C(C)=CC1C3(CO)CCC(O)C(C)(C)C3CCC12C", "note": "(centres undefined)", "activity change, negative = cytotoxicity": "-4.88% [at 17.3 µM]"}, {"smiles": "C=C1OC2CC(C(=O)O)C=CC2NC1=O", "note": "(centres undefined)", "outcome": "inactive"}, {"smiles": "C/C=C/C=C/C(=O)N1CC[C@]23c4ccccc4N[C@H]4N(C)c5cccc6c5[C@@]42CCN([C@H]6C2OC2(C)C)[C@H]13", "note": "(some centres undefined)", "outcome": "inactive [at 17.3 µM]"}, {"smiles": "COc1cc(O)cc(C)c1C(=O)OC1C(CO)OC(OC2C(O)C(O)C(O)C(O)C2O)C(O)C1O", "note": "(centres undefined)", "outcome": "inactive [at 17.3 µM]"}, {"smiles": "CCOc1cc(CC(=O)NC(CC(C)C)c2ccccc2N2CCCCC2)ccc1C(=O)O", "note": "(centres undefined)", "activity change, negative = cytotoxicity": "2.13%"}, {"smiles": "NCCCNc1ccc(Nc2nccc(Nc3cc(C4CC4)[nH]n3)n2)cc1", "Potency": "1.3 µM (active)"}, {"smiles": "COC1/C=C/C(C)(O)C(SCC(N)C(=O)O)CC(=O)OC(C)C(C)CC/C=C/1C", "note": "(centres undefined)", "activity change, negative = cytotoxicity": "6.14% [at 17.3 µM]"}, {"smiles": "C=C[C@H]1[C@H](O[C@@H]2O[C@H](CO)[C@@H](O)[C@H](O)[C@H]2O)OC=C(C(=O)OC)[C@H]1C[C@@H]1c2cc(O)c(O)cc2CCN1C(C)=O", "activity change, negative = cytotoxicity": "5.06% [at 17.3 µM]"}, {"smiles": "C=CC(C)(C)c1[nH]c2ccccc2c1C[C@@H]1NC(=O)[C@H](Cc2c[nH]c3ccccc23)NC1=O", "activity change, negative = cytotoxicity": "0.653% [at 17.3 µM]"}, {"smiles": "C=C1C[C@]23C[C@H]1CC[C@H]2[C@@]12CC[C@H](O)[C@@](C)(C(=O)O1)[C@H]2[C@@H]3C(=O)O", "activity change, negative = cytotoxicity": "5%"}, {"smiles": "Nc1ccc(-c2cccc3c(=O)cc(N4CCOCC4)oc23)cc1", "Potency": "6.51 µM (active)"}, {"smiles": "CC1=CC(=O)CC(C)(C)[C@@]1(O)CC[C@@H](C)O[C@@H]1O[C@H](CO)[C@@H](O)[C@H](O)[C@H]1O", "activity change, negative = cytotoxicity": "-3.96%"}, {"smiles": "C=C(C(=O)OC)C1C(O)CC2(C)C(O)CCC(=O)C2C1O", "note": "(centres undefined)", "activity change, negative = cytotoxicity": "0.374%"}, {"smiles": "CCc1cnn2c(NCc3ccc[n+]([O-])c3)cc(N3CCCCC3CCO)nc12", "note": "(centres undefined)", "Potency": "0.206 µM (active)"}, {"smiles": "CN1CCC(Nc2nc(Nc3ccc(Oc4ccccc4)cc3)c3c(=O)[nH]cc(Br)c3n2)CC1", "Potency": "4.61 µM (active)"}, {"smiles": "CCc1cccc(CC)c1NC(=O)c1nn(C)c2c1CCc1cnc(Nc3ccc(C(=O)NC4CCN(C)CC4)cc3OC(F)(F)F)nc1-2", "Potency": "3.55 µM (active)"}, {"smiles": "COc1cc(C2Oc3c(OC)cc(CCCO)cc3C2CO)ccc1O[C@H]1O[C@H](C)[C@@H](O)[C@H](O)[C@@H]1O", "note": "(some centres undefined)", "activity change, negative = cytotoxicity": "-0.443% [at 17.3 µM]"}, {"smiles": "Cc1c[nH]c2nccc(Oc3c(F)cc(Nc4cc(Cl)nc(N)n4)cc3F)c12", "Potency": "1.3 µM (active)"}, {"smiles": "CC(C)[C@@](C)(O)[C@@H]1CN(c2nc(-c3[nH]nc4ncccc34)c(F)cc2Cl)CCN1", "Potency": "6.51 µM (active)"}, {"smiles": "O=C(CSc1nc2c(c(=O)n1-c1ccccc1)SCC2)Nc1ccc(-c2ccccc2)cn1", "Potency": "0.082 µM (active)"}, {"smiles": "Cn1c(=O)cc(N2CCCC(N)C2)n(Cc2cc(F)ccc2C#N)c1=O", "note": "(centres undefined)", "activity change, negative = cytotoxicity": "3.03%"}, {"smiles": "CC(=O)NC[C@H]1CN(c2ccc(N3CCN(C(=O)CO)CC3)c(F)c2)C(=O)O1", "activity change, negative = cytotoxicity": "-12.9%"}]}]}
